This is one part of the list. The true hit rate is not given.
Target: furin, P09958
Test: furin cleavage Z-score vs untreated control; higher = more cleavage, active = 3.5 or more, inactive = 1 or less, 8 variable residues between constant flanks
Method in brief: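 Magnetic beads held 8-mer peptides by the N-terminus, each fused to a cDNA oligonucleotide, and purified furin was added for 7.5, 15 or 30 min. Released DNA was sequenced after PCR adapter tagging. The cleavage Z-score is the log count relative to furin-free reactions, lowess-adjusted and divided by median absolute deviation.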
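Also: purified furin at 1:10 enzyme:substrate in 50 mM HEPES pH 7.5.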

Chain of furin, P09958 (P09958 whole entry): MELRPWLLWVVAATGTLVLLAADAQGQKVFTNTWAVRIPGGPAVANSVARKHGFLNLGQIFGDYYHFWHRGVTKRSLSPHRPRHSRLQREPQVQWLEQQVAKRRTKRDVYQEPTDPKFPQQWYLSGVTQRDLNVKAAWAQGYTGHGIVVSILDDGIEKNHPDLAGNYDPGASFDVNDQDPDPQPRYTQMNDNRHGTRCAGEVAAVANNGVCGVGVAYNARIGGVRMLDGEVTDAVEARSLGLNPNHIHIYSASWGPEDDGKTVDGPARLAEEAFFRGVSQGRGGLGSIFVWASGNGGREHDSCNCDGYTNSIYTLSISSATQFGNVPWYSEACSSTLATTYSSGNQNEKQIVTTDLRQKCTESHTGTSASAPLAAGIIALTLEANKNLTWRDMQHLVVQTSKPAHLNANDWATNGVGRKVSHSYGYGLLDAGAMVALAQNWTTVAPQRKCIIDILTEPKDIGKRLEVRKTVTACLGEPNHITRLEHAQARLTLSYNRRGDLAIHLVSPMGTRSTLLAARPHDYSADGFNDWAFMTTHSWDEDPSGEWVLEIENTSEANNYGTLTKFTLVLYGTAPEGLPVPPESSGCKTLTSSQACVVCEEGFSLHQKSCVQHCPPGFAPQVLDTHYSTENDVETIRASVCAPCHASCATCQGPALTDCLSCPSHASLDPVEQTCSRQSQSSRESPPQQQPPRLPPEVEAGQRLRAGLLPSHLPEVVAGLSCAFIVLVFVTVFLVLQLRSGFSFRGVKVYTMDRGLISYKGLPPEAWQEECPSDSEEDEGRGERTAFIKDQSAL

| Sequence | furin cleavage Z-score (7.5 min) | furin cleavage Z-score (15 min) | furin cleavage Z-score (30 min) |
| --- | --- | --- | --- |
| CASTLPGNPAAGNASASA [HC1050] | -1.13 (inactive) | 0.099 (inactive) | -1.54 (inactive) |
| CARSRRCLRDAGNASASA [FS-2607] | 4.81 (active) | 5.74 (active) | 5.33 (active) |
| CARSRRWKVKAGNASASA [FS-3211] | 1.85 | -0.535 (inactive) | 0.212 (inactive) |
| CARSRRKLMVAGNASASA [FS-2817] | -1.98 (inactive) | -0.17 (inactive) | -0.107 (inactive) |
| CARSRRNVVMAGNASASA [FS-2382] | 5.51 (active) | 8.6 (active) | 7.9 (active) |
| CARSRRAQPPAGNASASA [FS-2814] | 3.03 | 4.42 (active) | 4.27 (active) |
| CARSRRCTCFAGNASASA [FS-2187] | -0.747 (inactive) | -0.988 (inactive) | -0.963 (inactive) |
| CARSRRALPPAGNASASA [FS-2239] | 7.76 (active) | 7.46 (active) | 7.12 (active) |
| CASTPCSYHLAGNASASA [HC2529] | 0.0863 (inactive) | 1 | 1.34 |
| CAEVVTSFWVAGNASASA [HC2207] | -0.594 (inactive) | 1.74 | -0.243 (inactive) |
| CASIPCSAHLAGNASASA [HC2484] | 0.328 (inactive) | 0.418 (inactive) | 0.274 (inactive) |
| CAVVCCAMSYAGNASASA [HC101] | 1.72 | 0.536 (inactive) | 0.579 (inactive) |
| CASVPAEILRAGNASASA [HC1295] | 0.956 (inactive) | 1.63 | 1.9 |
| CAYDAGCAWYAGNASASA [HC921] | 1.18 | 0.654 (inactive) | 0.883 (inactive) |
| CALVSFLVFFAGNASASA [HC543] | -1.85 (inactive) | -1.89 (inactive) | -0.773 (inactive) |
| CARSRKAVDWAGNASASA [FS-2238] | -0.617 (inactive) | 2.48 | 2.21 |
| CARSRKIAESAGNASASA [FS-2526] | -1.24 (inactive) | -0.08 (inactive) | -0.238 (inactive) |
| CASQGRRRRPAGNASASA [FS-194] | -0.188 (inactive) | 0.828 (inactive) | 0.793 (inactive) |
| CARSRRAATSAGNASASA [FS-3092] | 10.1 (active) | 11.9 (active) | 9.59 (active) |
| CARSNRDVFVAGNASASA [FS-1975] | 1.39 | 1.28 | 0.58 (inactive) |
| CARSRRTICVAGNASASA [FS-3239] | 3.04 | 0.821 (inactive) | 3.9 (active) |

| Sequence | furin cleavage Z-score (7.5 min) | furin cleavage Z-score (15 min) | furin cleavage Z-score (30 min) |
| --- | --- | --- | --- |
| CARSFRSVTSAGNASASA [FS-3234] | -0.371 (inactive) | 0.166 (inactive) | 0.853 (inactive) |
| CARSRRRRRPAGNASASA [FS-1407] | 4.05 (active) | 4.27 (active) | 4.75 (active) |
| CARSRRAVSVAGNASASA [FS-2815] | 4.34 (active) | 4.32 (active) | 4.26 (active) |
| CARSRRTWELAGNASASA [FS-3265] | -1.05 (inactive) | 3.1 | 1.34 |
| CARSRNLGKVAGNASASA [HC218] | 1.83 | 3.1 | 0.167 (inactive) |
| CAPPSRRRRPAGNASASA [FS-1052] | 0.863 (inactive) | 0.662 (inactive) | 0.635 (inactive) |
| CASTPCSAHVAGNASASA [HC2570] | 0.366 (inactive) | 0.384 (inactive) | 0.66 (inactive) |
| CASGSWLRDIAGNASASA [HC1147] | -1.83 (inactive) | -1.36 (inactive) | 0.113 (inactive) |
| CAVDFIPVENAGNASASA [HC757] | -0.627 (inactive) | -0.626 (inactive) | -2 (inactive) |
| CAVLQRSKRGAGNASASA [FS-1177] | 10.8 (active) | 9.33 (active) | 7.91 (active) |
| CAMWERYCRGAGNASASA [FS-1377] | 1.18 | 1.38 | 0.416 (inactive) |
| CAQQSRSKRGAGNASASA [FS-286] | 7.44 (active) | 8.25 (active) | 7.09 (active) |
| CAPNSPSKRGAGNASASA [FS-474] | 0.58 (inactive) | -0.142 (inactive) | 0.811 (inactive) |
| CAVTVRWKRGAGNASASA [FS-313] | 10.9 (active) | 12.2 (active) | 8.51 (active) |
| CAHCSRSKRPAGNASASA [FS-790] | 0.521 (inactive) | 0.407 (inactive) | -1.15 (inactive) |
| CAIRMYVGGVAGNASASA [HC475] | -0.513 (inactive) | -1.17 (inactive) | -0.0738 (inactive) |
| CAWHYPPKPCAGNASASA [HC404] | 2.21 | 0.243 (inactive) | -0.391 (inactive) |
| CADSSVLCECAGNASASA [HC917] | -0.488 (inactive) | 0.33 (inactive) | -0.601 (inactive) |
| CAEVVTATWVAGNASASA [HC141] | 0.437 (inactive) | 0.0461 (inactive) | -0.276 (inactive) |
| CAETWKKPDYAGNASASA [HC1310] | -0.221 (inactive) | -1.55 (inactive) | -1.15 (inactive) |
| CAVVCCSMKYAGNASASA [HC2074] | 0.109 (inactive) | 0.25 (inactive) | 0.72 (inactive) |

Source: the supplement of paper PMC3545927
